pS6 MEF inh = reduces mTORC1 signaling in Tsc2 and p53 null MEF cells; Tsc2-/- p53-/- MEF, phospho-rpS6 immunofluorescence/PI, 24 h; AID 493208; hit rate 0.78% among 44,000; Potency, µM (doses to about 38.3 µM), without a hit: at the top dose activity change, negative = inhibition, most hits filed as inhibitors;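 further: potency means the concentration at half of the fitted maximal effect; plate controls were DMSO for no effect and rapamycin for full effect; nearly all actives have a fitted effect of over 50% in size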
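Immunofluorescence of rpS6 phosphorylation in Tsc2-/-, p53-/- MEFs after 24 h compound exposure, normalized to propidium iodide signal. Activity is expressed as % positive cells, thresholded with 7.5 nM rapamycin.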
p53null 32C tox = selectivity test: cytotoxicity in p53 null cells, permissive temperature; H1299-neo p53 null cells, ATP luminescence, 24 h, 32C; Potency, µM (top dose mostly 46.1 µM), inactives show at the highest dose activity change, negative = cytotoxicity, hits mostly cytotoxic; hit rate 0.62% among 55,000;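 further: potency means the concentration at half of the fitted maximal effect; 0% = DMSO only and -100% = full killing by 100 µM tamoxifen; nearly all actives have a fitted effect of over 55% in size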
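We seeded p53-null H1299-neo cells, incubated them overnight at 37C, and added compounds across a range up to 46 uM. After 24 hours at 32C, ATP reagent was applied for 20 min at room temperature and luminescence recorded.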
SKOV3 invasion = ovarian cancer metastasis inhibition, 3D TME model. Potency, µM (top dose mostly 45.8 µM), for the others: top-dose activity change, negative = inhibition, actives largely listed as inhibitors. hit rate 0.1% among 46,000. AID 1963576. SKOV3ip1-GFP adhesion/invasion on 3D omental model, fluorescence;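 further: potency means the concentration at half of the fitted maximal effect; plate controls were DMSO wells for no effect and tomatine positive control wells for full effect; nearly all actives have a fitted effect of over 65% in size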
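Adhesion/invasion was scored as fixed GFP-labeled SKOV3ip1 cell counts (488/509 nm), normalized to DMSO and tomatine controls. Cancer cells in serum-free medium, with four compound doses (0.36-46 umol/L), sat 2 hr at RT then 16 hr at 37 C on a 48 hr fibroblast/mesothelial/ECM culture.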
p53null 39C tox = kills p53 null cells at the nonpermissive temperature | hit rate 0.97% among 55,000 | Potency, µM (top dose mostly 46.1 µM), inactives show at the top dose activity, negative = cell killing, hits mostly cytotoxic | H1299 p53-null (neo) cells, 39C, ATPlite viability, 24 h | AID 904;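 further: potency means the concentration at half of the fitted maximal effect; 0% = DMSO only and -100% = full killing by 100 µM tamoxifen; nearly all actives have a fitted effect of over 50% in size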
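Concentration-response (up to 46 uM) was run for 24 h at the nonpermissive 39C on H1299-p53A138V or H1299-neo cells. ATP content was measured with ATPlite luminescence. AC50 values were Hill-modeled after normalizing between DMSO and 100 uM tamoxifen killing.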
PMP22 txn prim = modulates PMP22 transcription in S16 Schwann cells; AID 1508649; hit rate 2% among 43,000; S16 Pmp22-F2sN Schwann cells, FLuc/NLuc coincidence luminescence, 24 h; Potency, µM (doses to about 57.5 µM), without a hit: at the top dose activity change, negative = inhibition, usual class: inhibitors; active means clear falling dose curves in both reporters; inconclusive means both reporters move, but less clearly or upward; inactive means either reporter flat; the % is the NLuc reporter signal; further: potency means the concentration at half of the fitted maximal effect; on the % scale 0 is the no-effect control and ±100 the full control effect
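Luminescent read-out of sequential FLuc and NLuc signals from a reporter embedded in the Pmp22 3' UTR of S16 Schwann cells, taken after 24 h compound exposure at 37C; compounds reducing both signals score as inhibitors of expression.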
S16 F2sN tox = S16 Schwann cell cytotoxicity; S16 Pmp22-F2sN Schwann cells (luciferase reporters placed in the Pmp22 gene) viability, CellTiter-Glo, 24 h; Potency, µM (doses to about 57.5 µM), for the others: at the highest dose activity change, negative = cytotoxicity, usual class: cytotoxic; hit rate 0.48% among 43,000; AID 1508642; further: potency means the concentration at half of the fitted maximal effect; on the % scale 0 is the no-effect control and ±100 the full control effect; nearly all actives have a fitted effect of over 65% in size
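CellTiter-Glo counter-screen, qHTS, 1536-well. Cells: S16(c9) Pmp22-F2sN, 500-1,000/well in DMEM + 10% FBS. Cpd 23 nL pin transfer, 24 h, 37C/5% CO2. Read: luminescence, CCD imager.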
NLuc sat counter = NanoLuc enzyme inhibition artifact for PMP22 screen; Potency, µM (doses to about 57.5 µM), inactives show at the highest dose activity change, negative = inhibition, actives largely listed as inhibitors; shares compounds with PMP22 txn prim; hit rate 4% among 690; Secreted NLuc enzyme (filtered S16 cell medium), Nano-Glo luminescence; further: potency means the concentration at half of the fitted maximal effect; on the % scale 0 is the no-effect control and ±100 the full control effect
NLuc Km ctr = NanoLuc inhibition at Km substrate, PMP22 artifact check; shares compounds with PMP22 txn prim; secreted NLuc enzyme, coelenterazine luminescence, Km conditions; Potency, µM (titrated, usually from 57.5 µM), for inactives: at the highest dose activity change, negative = inhibition, hits mostly inhibitors; hit rate 5% among 690; AID 1508639; further: potency means the concentration at half of the fitted maximal effect; on the % scale 0 is the no-effect control and ±100 the full control effect
FLuc counter = inhibits firefly luciferase, PMP22 counter-screen; shares compounds with PMP22 txn prim; purified P. pyralis FLuc, luminescence, 10 min; Potency, µM (highest dose often 57.5 µM), for inactives: at the top dose activity, negative = inhibition, actives largely listed as inhibitors; 690 tested, under 10 active; further: % of control where 0% means no effect
Target sequence (P08659 whole entry, looked up): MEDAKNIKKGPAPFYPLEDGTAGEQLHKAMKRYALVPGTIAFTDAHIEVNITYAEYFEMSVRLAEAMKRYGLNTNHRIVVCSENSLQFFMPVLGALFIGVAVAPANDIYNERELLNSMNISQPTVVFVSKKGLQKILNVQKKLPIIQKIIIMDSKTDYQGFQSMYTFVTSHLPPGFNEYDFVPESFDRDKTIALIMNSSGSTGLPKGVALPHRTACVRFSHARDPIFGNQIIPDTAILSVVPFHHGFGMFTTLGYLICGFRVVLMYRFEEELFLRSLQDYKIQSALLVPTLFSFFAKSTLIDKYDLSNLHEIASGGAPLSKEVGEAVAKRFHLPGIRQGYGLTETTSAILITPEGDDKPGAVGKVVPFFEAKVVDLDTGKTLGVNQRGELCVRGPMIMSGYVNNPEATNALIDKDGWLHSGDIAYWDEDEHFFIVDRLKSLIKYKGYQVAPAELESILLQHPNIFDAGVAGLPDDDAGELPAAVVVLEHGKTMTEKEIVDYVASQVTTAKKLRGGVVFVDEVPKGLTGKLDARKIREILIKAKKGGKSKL
S16 F2sN tox cnf = S16 Schwann cell cytotoxicity, confirmatory | S16 Schwann cells viability, CellTiter-Glo ATP luminescence, 24 h | shares compounds with PMP22 txn prim | hit rate 7% among 690 | Potency, µM (titrated, usually from 57.5 µM), inactives show top-dose activity change, negative = viability loss, most hits filed as cytotoxic; further: potency means the concentration at half of the fitted maximal effect; on the % scale 0 is the no-effect control and ±100 the full control effect
PMP22 txn cnf = PMP22 transcription modulation, confirmatory | shares compounds with PMP22 txn prim | AID 1508646 | hit rate 22% among 690 | Potency, µM (doses to about 57.5 µM), without a hit: at the top dose activity change, negative = inhibition, hits mostly inhibitors | S16 Schwann cells Pmp22-F2sN, dual luciferase, 24 h; active means clear falling dose curves in both reporters; inconclusive means both reporters move, but less clearly or upward; inactive means either reporter flat; the % is the FLuc reporter signal; further: potency means the concentration at half of the fitted maximal effect
PMP22 HiBiT cnf = rat PMP22 protein level modulation, confirmatory; Potency, µM (series often up to 27.9 µM), for inactives: at the top dose activity change, negative = inhibition, usual class: inhibitors; S16 Schwann cells Pmp22-HiBiT, luminescence, 48 h; 95 tested, under 10 active; shares compounds with PMP22 txn prim
* hit, by the source's call; i = inactive; ? = inconclusive; . = no result shown. Only some compounds are listed: those with a hit (about 3.1% of all), similar ones and a draw of the others. Unless noted, the call rests on the fitted dose curve; in most records, active means well fitted curve in the direction sought with a large enough effect; inconclusive means small, poorly fitted or top-dose-only effect, or another doubt; inactive means no such curve, though single readings can be large; an effect the other way counts as inactive or inconclusive.

SMILES	pS6 MEF inh	p53null 32C tox	SKOV3 invasion	p53null 39C tox	PMP22 txn prim	S16 F2sN tox	NLuc sat counter	NLuc Km ctr	FLuc counter	S16 F2sN tox cnf	PMP22 txn cnf	others
CN(C)S(=O)(=O)c1ccc2c(c1)C(=Cc1cc3c([nH]1)CCCC3)C(=O)N2	.	.	25.9%	.	.	.	.	.	.	.	.
CCC(Sc1nc2ccccc2c2nc(-c3ccccc3)nn12)C(=O)Nc1cccc(OC)c1 (stereo not given)	-0.3%	-6.7%	-1.0%	-2.9%	13.4µM*	?	-3.0%	-3.3%	-2.8%	-24.7%	14.5µM*	PMP22 HiBiT cnf=?
NC(N)=Nc1nc(CSCCC(N)=NS(N)(=O)=O)cs1	.	.	12.5%	.	.	.	.	.	.	.	.
Cc1ccc(-c2csc(-c3cc4c([nH]c3=O)CC(c3ccccc3)CC4=O)n2)cc1 (stereo not given)	?	30.2%	6.9%	-4.2%	6.31µM*	-17.9%	-15.8%	-5.3%	8.0%	?	-32.0%
CCC(Sc1nncn2c1cc1occc12)C(=O)Nc1ccc(C)c(Cl)c1 (stereo not given)	0.0%	5.9%	4.2%	6.3%	16.8µM*	?	?	?	-15.6%	-4.5%	?
Cc1cc(Nc2cccc(C(F)(F)F)c2)nc2ccc(NC(=O)c3cncc(Br)c3)cc12	-28.4%	-3.0%	i	-20.1%	?	?	.	.	.	.	.
Cc1cccc(NC(=O)c2sc3nc4c(cc3c2N)CCCCCC4)c1C	?	-2.6%	-10.0%	?	?	16.7%	-7.0%	-2.0%	-7.3%	-0.3%	-39.8%
CCCN(C(=O)c1cc2c(=O)n(CC)c3ccccc3c2s1)c1ccccc1F	2.5%	-4.3%	i	?	7.61µM*	6.0%	-19.2%	?	2.6%	-10.4%	?
Cc1c(C(=O)Nc2ccccc2Cl)oc2ccc(S(=O)(=O)N3CCCCC3)cc12	-3.7%	-5.3%	i	17.5%	14.1µM*	1.8%	-0.9%	2.2%	3.5%	-4.1%	?

Source: PubChem BioAssay
